The list is not random: actives were taken first. Their share in the collection is about 1.1%.
HTR5A ag – HTR5A agonists in luminescence cell assay, primary screen, counter-screen for OPRM1-OPRD1 heterodimer agonist project, full-deck HTS; 5-hydroxytryptamine receptor 5A (Homo sapiens), P47898; cell-based; activation, % at 9.3 µM; 340,000 compounds, 0.61% hits; AID 504692, 2011; in the data active = activation mostly above about 9.5%, no sharp cut-off; inactive = mostly below about 7.6%;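 also: 0% = cells with vehicle only and 100% = reference agonist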
OPRM1-OPRD1 inv – inverse agonists of MOR-DOR heterodimerization, primary screen, cell-based, luminescence; Mu-type opioid receptor (Homo sapiens) + Delta-type opioid receptor (Homo sapiens), …; cell-based MOR-DOR heterodimer luminescence, inverse agonism; 340,000 compounds, 0.21% hits; inhibition, % at 9.3 µM; in the data active = inhibition above about 22%, passing the limit was not always enough;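 also: 0% = cells with DMSO and 100% = wells without cells with DMSO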
Target sequence (P35372 whole entry, looked up): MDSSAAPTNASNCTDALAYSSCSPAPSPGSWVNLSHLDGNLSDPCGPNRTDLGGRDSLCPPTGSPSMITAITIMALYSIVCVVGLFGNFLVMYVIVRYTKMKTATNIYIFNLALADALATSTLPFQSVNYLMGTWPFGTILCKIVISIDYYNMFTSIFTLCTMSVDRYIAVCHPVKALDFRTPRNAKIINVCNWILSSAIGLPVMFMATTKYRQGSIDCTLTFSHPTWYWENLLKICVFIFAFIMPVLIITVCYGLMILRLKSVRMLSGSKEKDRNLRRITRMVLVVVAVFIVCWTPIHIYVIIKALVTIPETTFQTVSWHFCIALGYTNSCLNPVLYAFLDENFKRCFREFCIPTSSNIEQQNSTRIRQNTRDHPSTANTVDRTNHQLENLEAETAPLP
Target sequence (P41143 whole entry, looked up): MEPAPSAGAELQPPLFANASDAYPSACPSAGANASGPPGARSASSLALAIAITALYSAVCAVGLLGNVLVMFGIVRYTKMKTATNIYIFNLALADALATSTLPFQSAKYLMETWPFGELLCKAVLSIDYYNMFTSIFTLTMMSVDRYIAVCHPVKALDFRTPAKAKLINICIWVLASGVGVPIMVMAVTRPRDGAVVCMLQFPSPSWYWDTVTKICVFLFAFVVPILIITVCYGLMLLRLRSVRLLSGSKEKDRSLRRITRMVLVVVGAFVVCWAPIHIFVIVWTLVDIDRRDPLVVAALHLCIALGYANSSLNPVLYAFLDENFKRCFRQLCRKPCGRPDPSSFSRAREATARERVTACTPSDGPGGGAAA
OPRM1-OPRD1 ag – agonists of OPRM1-OPRD1 heterodimerization, primary screen, cell-based, luminescence; Mu-type opioid receptor (Homo sapiens) + Delta-type opioid receptor (Homo sapiens), …; cells; activation, % at 9.3 µM; 340,000 compounds, 0.3% hits; AID 504326, 2011; in the data active = activation above about 18%;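 also: 0% = vehicle-treated cells and 100% = reference agonist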
HTR5A inv ctr – HTR5A inverse agonists in luminescence cell assay, primary screen, counter-screen for OPRM1-OPRD1 heterodimer inverse agonist project, full-deck HTS; HTR5A cell line, inverse agonism; inhibition, % at 9.3 µM; 340,000 compounds, 0.083% hits; AID 504634, 2011; in the data active = inhibition mostly above about 23%, no sharp cut-off; inactive = mostly below about 18%;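 also: 0% = cells with DMSO and 100% = no-cell wells with DMSO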
OPRM1-D1 inv cf – inverse agonists of MOR-DOR heterodimerization, confirmation, cell-based, luminescence | cells expressing OPRM1/OPRD1 heterodimer | shares compounds with OPRM1-OPRD1 inv | 580 compounds, 20% hits | inhibition, % at 9.3 µM; in the data active = inhibition above about 32%;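 also: 0% = cells with DMSO and 100% = wells lacking cells with DMSO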
HTR5A inv count – HTR5A inverse agonists, counter-screen for OPRM1-OPRD1 inverse agonist project, cell-based, luminescence | inhibition, % at 9.3 µM | 580 tested, under 10 active | shares compounds with OPRM1-OPRD1 inv | HTR5A-expressing cells, inverse agonism; call rule not given here;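 also: 0% = cells with DMSO and 100% = no-cell wells with DMSO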
* = called active by the depositor; i = inactive; . = no result given.

SMILES	HTR5A ag	OPRM1-OPRD1 inv	OPRM1-OPRD1 ag	HTR5A inv ctr	OPRM1-D1 inv cf	HTR5A inv count
O=C(c1ccc2nc(Cc3cccc(Cl)c3)oc2c1)N1CCC(O)CC1	-11	9	-2	27	.	.
Cc1cccc(NC(=S)NC(C)CCc2ccccc2)c1 (stereo not given)	7	-34	6	-17	.	.
CC1(C)CN(c2ccccc2)N(C(=O)c2ccc(F)cc2)C1=O	3	46*	-9	-9	-10	-136
NC(=O)CN1C(=O)C(O)(CC(=O)c2ccccc2O)c2ccccc21 (stereo not given)	-6	43*	-9	17	43*	1
C=CC(=O)Nc1cccc(N(C)c2ccnc(Nc3ccc(N4CCN(C)CC4)cc3)n2)c1	-4	-26	5	11	.	.
Cc1ccc(OCCN2C(=O)C(=O)c3cccc(C)c32)cc1	-1	42*	-8	2	-29	-15
Cc1ccc(NNC(=O)c2ccno2)cc1C	6	61*	-12	-3	-189	-27
CC(=O)OCC1(C)CN(c2ccccc2)N(C(C)=O)C1=O (stereo not given)	-5	40*	-8	11	-52	-202
CCN(C(=O)CSc1ncccn1)C1CCS(=O)(=O)C1 (stereo not given)	-9	8	-2	24	.	.
COc1ccc(C(=O)COC(=O)CCc2nc3ccccc3[nH]c2=O)cc1Br	2	2	0	-6	.	.
COc1ccc(-c2cc3c(nn2)-c2ccccc2C3=O)cc1	0	91*	-19	13	75*	-1
O=C(O)c1cccc(CN2C(=O)c3ccccc3C2=O)c1	3	16	-3	-12	.	.
CCOC(=O)Cn1cnc([N+](=O)[O-])n1	7	-3	0	-19	.	.
O=C(NCC(c1ccc(F)cc1)N1CCOCC1)c1cc(F)c(F)c(F)c1F (stereo not given)	1	-14	2	-2	.	.
Cc1ccc(NNC(=O)c2ccno2)cc1Cl	3	52*	-10	5	-40	-268
Cc1ccc(NC(=S)NNC(=O)c2nn(C)cc2Cl)cc1	-7	29*	-5	24	-9	7
O=C(Cc1cn(-c2ccccc2)nc1-c1ccccc1)N1CCCCC1	-4	2	0	13	.	.
Fc1ccc(C2c3cccn3CCN2C(=S)Nc2cccc(F)c2)cc1 (stereo not given)	2	-9	2	-4	.	.
COc1cc(C(=O)NCC(=O)N/N=C/c2cccnc2)cc(OC)c1OC	3	-3	0	-8	.	.
O=C(CN1C(=O)C(=O)c2ccccc21)NCCc1ccccc1	-9	56*	-11	25	9	11
Cn1c(=O)c2c(nc(N3CCNCC3)n2Cc2cccc3ccccc23)n(C)c1=O	-7	42*	-7	18	5	23
COc1ccc(OC)c(NC(=S)N(CCc2c(C)[nH]c3ccccc23)Cc2cccs2)c1	7	-14	3	-19	.	.
Cc1cc(=O)c2c([nH]1)c(C)cc1[nH]c(C)c(C)c12	-1	14	-3	2	.	.
Cn1c(=O)[nH]c(=O)c2c1nc(Br)n2C/C=N/Nc1ccccc1	2	35*	-7	-6	i	-26
O=C(CC1(O)C(=O)Nc2cc(Cl)cc(Cl)c21)c1ccncc1 (stereo not given)	-2	29*	-5	1	-4	-9
SMILES	HTR5A ag	OPRM1-OPRD1 inv	OPRM1-OPRD1 ag	HTR5A inv ctr	OPRM1-D1 inv cf	HTR5A inv count
Cc1cc(C)c(N=C2C(=O)Nc3ccccc32)c(C)c1	-5	48*	-9	19	-37	-32
O=C(Nc1ccccc1C(F)(F)F)C1CCCC1	2	-3	1	-7	.	.
O=C(Nc1ccccc1)c1ccc2ccccc2n1	-3	-23	5	17	.	.
CC(=O)NC(c1ccc(Cl)cc1)c1c(O)ccc2ccc(O)cc12 (stereo not given)	-4	33*	-7	10	-18	2
CC(=O)Nc1ccc(NC(=O)[C@@H](NC(=O)c2ccccc2F)C(C)C)cc1	1	-4	1	-4	.	.
Cc1ccc(C)c(N2CCN(C(=O)Nc3ccc4c(c3)N(C)C(=O)CS4)CC2)c1	0	-20	3	0	.	.
COc1cc(OC)c(N(C)S(=O)(=O)c2cccc(C(=O)OCC(=O)N(C)Cc3ccccc3)c2)cc1Cl	1	1	0	-1	.	.
Cc1cccc2nc3c(nc12)-c1ccccc1C3=O	0	40*	-8	-14	23	3
O=C(Cn1nnc2ccccc21)OCC(=O)c1ccc(Cl)c(Cl)c1	-3	71*	-13	12	-106	-23
O=C1Nc2ccccc2C1=Nc1ccccc1-c1ccccc1	-7	62*	-14	28	-219	-20
O=S(=O)(/N=S1\CC=CCN1S(=O)(=O)c1ccccc1)c1ccccc1 (stereo not given)	8	8	-2	-31	.	.
S=C(Nc1ccccc1)Nc1nccs1	2	33*	-7	-8	5	2
COCCN(C(=O)COC(=O)c1ccc(C)o1)c1c(N)n(Cc2ccccc2)c(=O)[nH]c1=O	-3	11	-2	6	.	.
CC(=O)OCC1(C)CN(c2ccccc2)N(C(=O)c2ccc(C(C)(C)C)cc2)C1=O (stereo not given)	-6	23*	-3	3	-6	-232
COc1ccc2cc3cc(C(=O)NC(C)C)oc3nc2c1	0	4	-1	9	.	.
COc1cccc(Nc2nc(N)nc(CCl)n2)c1	2	7	-1	-1	.	.
CCOC(=O)C(=CNc1cc(C)ccc1C)C(=O)OCC	-1	-32	6	-5	.	.
O=C1C(=O)N(CNc2ccccn2)c2ccccc21	-6	84*	-13	17	68*	11
CC(=O)NCCc1ccc(C(=O)COC(=O)C2CCCCC2)cc1	-2	7	-2	7	.	.
CS(=O)(=O)Nc1cccc(C(=O)CC2(O)C(=O)Nc3ccc(Br)cc32)c1 (stereo not given)	3	35*	-7	-8	4	2
Cc1ccc(N2CC(C(=O)OCC(=O)c3ccc(C)c([N+](=O)[O-])c3)CC2=O)cc1 (stereo not given)	-7	52*	-10	20	15	17
C/C(=C\C(=S)Nc1ccccc1)Nc1ccccc1	-10	31*	-6	14	-22	2
CC1CN(c2ccccc2)NC1=O (stereo not given)	-6	48*	-10	15	-255	-29
CCc1ccc2c(c1)C(=O)C(=O)N2CCS(=O)(=O)c1ccccc1	-3	45*	-9	13	-28	-17
CC(=O)OCC1(C)CN(c2ccccc2)NC1=O (stereo not given)	-1	42*	-9	3	25	1
CC1(C)CN(c2ccccc2)N(C(=O)c2ccc(C#N)cc2)C1=O	-2	51*	-10	-4	25	-7

Bioassay records: PubChem, The Scripps Research Institute Molecular Screening Center
